T cruzi growth-1 = T. cruzi proliferation inhibition. inhibition, % at 8.34 µM. T. cruzi beta-gal in NIH3T3, GalScreen luminescence, 90 h. hit rate 5.9% among 77,000;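 active = mean inhibition above about 93%, with at least 55% of replicates each passing it, limit read from the data, passing the limit was not always enough; inconclusive = only one of those two conditions holds; inactive = neither condition holds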
Pf Dd2 inh = inhibitors of Plasmodium falciparum Dd2 growth. P. falciparum Dd2 growth, SYBR Green, 72 h; stronger effect = lower value. activity change, % at 10 µM. hit rate 2.3% among 94,000; in the data active = activity change below about -80%; inconclusive = no clear call, values can overlap the other calls
C diff growth = C. difficile growth inhibition. Clostridium difficile clinical isolate growth, OD600, 24 h; stronger effect = lower value. growth activity, negative = inhibition, % at 16 µg/mL (by protocol). hit rate 0.25% among 86,000. AID 1259249;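 active = mean growth activity at or below -80% and every replicate also at or below -80%; inconclusive = mean at or below -80% but some replicate above -80%; inactive = mean growth activity above -80%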
T cruzi growth-2 = blocks T. cruzi growth in NIH3T3 host cells; T. cruzi beta-gal in NIH3T3, GalScreen luminescence, 90 h; AID 651739; shares compounds with T cruzi growth-1; inhibition, % at 8.35 µM; hit rate 72% among 5,600;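 active = mean replicate inhibition above about 95% and at least 55% of replicates individually reaching it, limit read from the data; inconclusive = only one of the two criteria is met; inactive = neither criterion is met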
T cruzi growth-3 = Trypanosoma cruzi proliferation inhibition. shares compounds with T cruzi growth-1. T. cruzi beta-gal in NIH3T3, GalScreen luminescence, 90 h. inhibition, % at 2.09 µM. hit rate 21% among 5,600. AID 651740;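 active = mean inhibition above about 95%, with at least 55% of replicates also reaching it, limit read from the data; inconclusive = meets just one of the two conditions; inactive = meets neither condition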
3T3 cytotox = NIH/3T3 (mouse) viability loss; AID 651742; shares compounds with T cruzi growth-1; NIH/3T3 viability, CellTiter-Glo ATP luminescence, 90 h; cytotoxicity (signal decrease), % at 8.35 µM; hit rate 14% among 5,600;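 active = mean signal decrease across replicates above about 35% based on untreated-well scatter, with enough replicates individually passing, limit read from the data; inconclusive = no rule stated though some were filed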
3T3 cytotox 2 = cytotoxicity in mouse NIH/3T3 fibroblasts. NIH/3T3 viability, CellTiter-Glo ATP luminescence, 90 h. inhibition, % at 24.9 µM. shares compounds with T cruzi growth-1. hit rate 56% among 5,600;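 active = mean loss of cell viability signal at or above a set limit, and enough replicates individually reaching it; inconclusive = meets only the mean limit or only the replicate share; inactive = meets neither condition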
Hits are given with their value; . = inactive; ? = inconclusive; / = no result given; ! = not confirmed by another sample. A selection: hits, their analogues and other compounds. The true share with any hit is near 6.7%.

SMILES | T cruzi growth-1 | Pf Dd2 inh | C diff growth | T cruzi growth-2 | T cruzi growth-3 | 3T3 cytotox | 3T3 cytotox 2
O=C(NC[C@@H]1N[C@@H](CO)[C@@H]1c1ccc(C2=CCCC2)cc1)c1ccccc1 | 113 | . | . | 108 | . | 39 | 107
C[C@H](CO)N1C[C@H](C)[C@@H](CN(C)S(=O)(=O)c2ccccc2)Oc2ncc(C#CC3CCCCC3)cc2C1=O | 107.5 | . | . | 106.1 | . | . | 85.4
Cc1noc(C)c1S(=O)(=O)Nc1ccc2c(c1)C(=O)N([C@@H](C)CO)C[C@H](C)[C@@H](CN(C)Cc1ccc(C(=O)Nc3ccccc3N)cc1)O2 | / | . | . | / | / | / | /
O=C1CNC[C@@H]2[C@@H](c3ccc(-c4ccccc4F)cc3)[C@H](CO)N12 | / | . | . | / | / | / | /
COc1ccc(NC(=O)N(C)C[C@H]2Oc3ccc(NS(=O)(=O)c4cn(C)cn4)cc3C(=O)N([C@@H](C)CO)C[C@@H]2C)cc1 | . | . | . | / | / | / | /
C[C@@H]1CCCCO[C@@H](CN(C)S(=O)(=O)c2ccc(F)cc2)[C@@H](C)CN([C@H](C)CO)C(=O)c2cc(NC(=O)Nc3ccc(C(F)(F)F)cc3)ccc2O1 | 103.6 | -81.6 | / | 110.9 | 106.1 | ? | 62.1
C/C=C/c1ccc([C@@H]2[C@@H](CO)N(C(C)=O)[C@H]2CN(CC)C(=O)CC)cc1 | 100.7 | . | . | 106.0 | . | . | .
CN(C)C(=O)C[C@H]1CC[C@H]2[C@@H](COC[C@H](O)CN2C(=O)C2CC2)O1 | . | . | . | / | / | / | /
C[C@H]1CN([C@@H](C)CO)C(=O)Cc2cc(NC(=O)Cc3cn(C)c4ccccc34)ccc2O[C@@H]1CN(C)Cc1ccc(-c2ccccc2)cc1 | 98 | . | . | 103 | . | . | .
O=C(C[C@@H]1CC[C@H]2[C@@H](COC[C@@H](O)CN2S(=O)(=O)c2ccc(F)cc2)O1)NCC1CC1 | . | . | . | / | / | / | /
C[C@H](CO)N1C[C@H](C)[C@@H](CN(C)Cc2ccccc2)OCCCC[C@H](C)Oc2ccc(N(C)C)cc2C1=O | 100! | . | . | . | . | . | .
C[C@H]1CCCCO[C@@H](CN(C)Cc2ccc(C(F)(F)F)cc2)[C@@H](C)CN([C@@H](C)CO)C(=O)c2cc(NC(=O)NC3CCCCC3)ccc2O1 | . | . | . | / | / | / | /
C[C@H]1CN([C@@H](C)CO)C(=O)c2cc(NC(=O)Nc3ccc(F)cc3)ccc2O[C@@H]1CN(C)C(=O)Nc1cccc2ccccc12 | / | . | . | / | / | / | /
COCC#Cc1ccc2c(c1)O[C@H](CN(C)Cc1cccnc1)[C@@H](C)CN([C@@H](C)CO)S2(=O)=O | 105 | . | . | 97 | . | . | 64
CCCNC(=O)N(C)C[C@@H]1Oc2ncc(-c3ccc(F)cc3)cc2C(=O)N([C@H](C)CO)C[C@H]1C | / | . | . | / | / | / | /
C[C@@H]1CN([C@@H](C)CO)C(=O)c2cc(C#Cc3ccccc3)cnc2O[C@@H]1CN(C)C(=O)c1ccccc1F | . | . | . | / | / | / | /
C[C@@H]1CN([C@@H](C)CO)S(=O)(=O)c2ccc(C#CC3CC3)cc2O[C@@H]1CN(C)C(=O)c1ccccc1 | . | . | . | / | / | / | /
C[C@H]1CN([C@@H](C)CO)C(=O)c2cc(C#CC3CCCCC3)cnc2O[C@@H]1CN(C)S(=O)(=O)c1ccc(F)cc1 | 108.4 | . | . | 99.7 | . | . | 94.6
CCCC#Cc1ccc2c(c1)O[C@H](CN(C)Cc1cncnc1)[C@H](C)CN([C@H](C)CO)S2(=O)=O | . | . | . | / | / | / | /
COCC#Cc1ccc2c(c1)O[C@H](CN(C)Cc1ccncc1)[C@H](C)CN([C@@H](C)CO)S2(=O)=O | . | . | . | / | / | / | /
CC1C=NC(S(=O)(=O)N2CC[C@H]3[C@@H](CO)N(C)c4ccc(-c5ccccc5)cc4[C@H]32)=N1 (some centres not stated) | . | . | . | / | / | / | /
Cc1ccc(S(=O)(=O)N[C@H]2CC[C@@H](CCNC(=O)Cc3ccccn3)O[C@H]2CO)cc1 | . | . | . | / | / | / | /
O=C(C1CCC1)N1CCCCN2[C@H](CO)[C@H](c3ccc(C#CC4(O)CCCC4)cc3)[C@@H]2C1 | ? | . | . | 98.8 | . | . | 39.5
COCC(=O)N[C@H]1C=C[C@@H](CC(=O)NCc2ccc(Cl)cc2)O[C@H]1CO | . | . | / | / | / | / | /
O=C(CN1CCOCC1)NCC[C@@H]1CC[C@H](NC(=O)Nc2ccc(Cl)cc2)[C@@H](CO)O1 | . | . | . | / | / | / | /
SMILES | T cruzi growth-1 | Pf Dd2 inh | C diff growth | T cruzi growth-2 | T cruzi growth-3 | 3T3 cytotox | 3T3 cytotox 2
CCCNC(=O)N1[C@H](CO)[C@H](c2ccccc2)[C@@H]1C#N | . | . | . | / | / | / | /
CCS(=O)(=O)N1CCCCN2[C@H](CO)[C@@H](c3ccc(-c4ccccc4C)cc3)[C@H]2C1 | . | . | . | / | / | / | /
COc1ccc(CN(C)C[C@H]2Oc3ccc(NC(=O)Nc4cccc5ccccc45)cc3C(=O)N([C@H](C)CO)C[C@@H]2C)cc1 | . | . | . | / | / | / | /
C[C@H](CO)N1C[C@H](C)[C@H](CN(C)C(=O)NC2CCCC2)Oc2cc(C#Cc3ccc(F)cc3)ccc2S1(=O)=O | 104 | . | . | 95 | 116 | . | 61
C[C@H]1CCCCO[C@H](CN(C)S(=O)(=O)c2ccc(Cl)cc2)[C@@H](C)CN([C@@H](C)CO)C(=O)c2cc(NC(=O)Nc3ccccc3)ccc2O1 | . | ? | / | / | / | / | /
C[C@@H]1CN([C@H](C)CO)S(=O)(=O)c2ccc(C#Cc3cccc(F)c3)cc2O[C@H]1CN(C)S(=O)(=O)c1cn(C)cn1 | . | . | . | / | / | / | /
C[C@@H]1CN([C@H](C)CO)S(=O)(=O)c2ccc(Br)cc2O[C@@H]1CN(C)Cc1cccnc1 | / | . | . | / | / | / | /
C[C@@H]1CN([C@@H](C)CO)C(=O)c2cc(C#Cc3ccccc3F)cnc2O[C@@H]1CN(C)C(=O)Cc1ccccc1 | . | . | . | / | / | / | /
COc1ccc(NC(=O)N(C)C[C@@H]2OCc3cn(nn3)CCCC(=O)N([C@@H](C)CO)C[C@@H]2C)c(OC)c1 | . | . | . | / | / | / | /
O=C(C1CCCC1)N1C[C@@H]2N[C@H](C1)C2c1ccc(-c2cccc(F)c2)cc1 (some centres not stated) | / | . | . | / | / | / | /
CCS(=O)(=O)N1CCCCN2[C@@H](CO)[C@@H](c3ccc(-c4ccccc4C)cc3)[C@@H]2C1 | ? | . | . | 97 | . | ? | 79
C[C@H](CO)N1C[C@H](C)[C@@H](CN(C)S(=O)(=O)c2ccccc2)OCCCC[C@H](C)Oc2ccc(NC(=O)Nc3cccc4ccccc34)cc2C1=O | . | . | . | / | / | / | /
